Source: PubChem BioAssay (NCI)
About 83,000 compounds went through this panel and 20% of them were active in at least one assay; those are over-represented in the sample as a whole.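 Plates (96-well) were seeded with cells, treated with compound at one concentration, and incubated for 48 hours before percent growth was determined.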 A number with no mark means an inactive call. The source made the active and inactive calls. Rule for the calls: active = growth percent below 10; inactive = the rest.

What follows are compounds tested on K-562 leukemia (assay: NCI-60 one-dose screen, 48 h (100 = growth as untreated, 0 = no growth, -100 = all killed)). Conditions: 10 µM.
With `Clc1ccc(Nc2ccnc(NCCCNc3ccnc4cc(Cl)ccc34)n2)cc1` the growth was -56.9% (active). `Oc1[nH]c2cc(Cl)ccc2c1/C=c1/ccc2c(c1)N=C(c1cc(F)cc(F)c1)N=2` showed a growth of 10.3%. Compound `CSc1nn(-c2ccccc2)c2ncnc(Oc3ccccc3)c12` has a growth of 96.5%. With `Cc1cc2c(C)c3cc(C)c(N)cc3nc2cc1N` the growth was 1.18% (active). `CCOC(=O)C1(CC(C)C)CCOC1=O` (stereo not drawn) gave a growth of 97.8%. For `COc1ccc(Nc2cc(C)nc(NCCCNc3ccnc4cc(Cl)ccc34)n2)cc1`, the growth was -42.2% (active). `CCCCCCCCCCCCCCCC(=O)OC1[C@@H](OC(=O)CCCCCCCCCCCCCCC)[C@@H](C(=O)N[C@@H](CCCCN)C(=O)OC)O[C@H]1n1cnc2c(=O)[nH]c(NC(=O)C(C)C)nc21` (stereo partly drawn) gave a growth of 82.9%. In the case of `COc1cc(Nc2ccnc(NCCNc3ccnc4cc(Cl)ccc34)n2)cc(OC)c1`, the growth is reported as 2.17% (active). For `Cc1cc(Nc2ccc(Cl)cc2)nc(NCCCNc2ccnc3cc(Cl)ccc23)n1`, the growth was -53.8% (active). In the case of `COc1cc2cc3c(nc2cc1OC)CCN3Cc1ccc(NC(=O)Nc2cc(C(F)(F)F)cc(C(F)(F)F)c2)cc1`, the growth is reported as 49.8%. For `CC(C)=CCc1cc(O)cc2c1OC(C=C(C)C)C1=C2C(=O)C2=C(NCCS2(=O)=O)C1=O` (stereo not drawn), the growth was 2.31% (active). With `CC(C)=CCc1cc(O)cc2c1OC(C=C(C)C)C1=C2C(=O)C2=C(C1=O)S(=O)(=O)CCN2` (stereo not drawn) the growth was 5.77% (active). With `COc1ccc(Nc2ccnc(NCCNc3ccnc4cc(Cl)ccc34)n2)cc1` the growth was 3.54% (active). In the case of `Cc1cc(Cl)nc(N(CCCNc2ccnc3cc(Cl)ccc23)Cc2cccs2)n1`, the growth is reported as -11.7% (active). In the case of `COc1cc(Cl)cc(-c2nn(-c3cccc(NC(=O)Nc4cc(C(F)(F)F)cc(C(F)(F)F)c4)c3)cc2-c2ccncc2)c1`, the growth is reported as 6.4% (active). `CN(C)CCNC(=O)c1cccn2c(=O)c3cc4ccccc4cc3nc12` was tested, and the growth was 4.58% (active). `CC12O[C@H](C[C@@H](O)[C@H]1O)n1c3ccccc3c3c4c(c5c6ccccc6n2c5c31)C(=O)N(CCCN)C4=O` gave a growth of 15.5%. `CCCCCCCC(C)NCCO` (stereo not drawn) was tested, and the growth was 103%. In the case of `Cc1cc(N(CCCNc2ccnc3cc(Cl)ccc23)Cc2ccc3c(c2)OCO3)nc(N2CCOCC2)n1`, the growth is reported as -6.17% (active). `COc1cc(-c2nnc(-c3c(-c4ccc(F)cc4)nc4ccccn34)o2)cc(OC)c1OC` gave a growth of 98.8%. For `COc1ccc2c(c1)/C(=C\c1c[nH]c3ccc(OC)cc13)C(=O)N2`, the growth was 11.6%. Compound `NC(=O)CC1(c2ccccc2)CCCCC1` has a growth of 92.3%. `COc1ccc(-c2nc3sccn3c2-c2nc3c([nH]2)C(=O)c2ccccc2C3=O)cc1` showed a growth of 84.8%. `Fc1ccc(-c2nnc(-c3c(-c4ccc(F)cc4)nc4ccccn34)o2)cc1` gave a growth of 87.2%. With `CCN1CCCC1CNC(=O)c1ncc(-c2ccc(C(F)(F)F)cc2)c(NC2CCCCCC2)n1` (stereo not drawn) the growth was 8.32% (active). In the case of `Cc1ccc(Nc2cc(C)nc(NCCCNc3ccnc4cc(Cl)ccc34)n2)cc1`, the growth is reported as -55% (active). For `Cn1c([N+](=O)[O-])cnc1/C=C1\Oc2ccccc2C1=O`, the growth was 3.53% (active). `CC12O[C@H](C[C@@H](OC(=O)c3ccccc3)[C@H]1O)n1c3ccccc3c3c4c(c5c6ccccc6n2c5c31)C(=O)NC4=O` showed a growth of 71%. With `COc1ccc(-c2nc3ncccn3c2-c2nnc(-c3ccc(F)cc3)o2)cc1` the growth was 87.7%. `Nc1ccc2c(c1)C1(CCC2)NC(=O)NC1=O` (stereo not drawn) gave a growth of 95.8%. For `COc1cc(OC)cc(-c2cncn2-c2ccc(-c3nc4cc(OC)cc(OC)c4s3)cc2)c1`, the growth was 19.2%. `Clc1ccc2c(NCCCNc3nccc(Nc4ccc(Br)cc4)n3)ccnc2c1` was tested, and the growth was -68.8% (active). Compound `O=C(Nc1cccc(Br)c1)c1cc(=O)[nH]c2ccccc12` has a growth of 55.8%. With `COc1cc(Nc2ccnc(NCCCNc3ccnc4cc(Cl)ccc34)n2)cc(OC)c1` the growth was -51.1% (active). With `CN1CCC(CNc2cc(C3(C(=O)Nc4cc(C(=O)Nc5ccc(Cl)c(C(F)(F)F)c5)ccc4F)CC3)ncn2)CC1` the growth was -60.3% (active). With `N#Cc1c(C#N)c(SSc2c(C#N)c(C#N)c(N)n2-c2ccccc2)n(-c2ccccc2)c1N` the growth was -17.7% (active). `Clc1ccc(Nc2ccnc(NCCNc3ccnc4cc(Cl)ccc34)n2)cc1` was tested, and the growth was -54.6% (active). With `Cc1cc(N(CCCNc2ccnc3cc(Cl)ccc23)Cc2ccc3c(c2)OCO3)nc(N2CCCCC2)n1` the growth was -45.5% (active). `CCCCN(CCCC)c1cc(C(=O)CCCCCN)c2ccccc2n1` was tested, and the growth was -67.9% (active).

Each compound was assayed on MALME-3M melanoma in the same assay as above. Conditions: 10 µM.
In the case of `Clc1ccc(Nc2ccnc(NCCCNc3ccnc4cc(Cl)ccc34)n2)cc1`, the growth is reported as -81% (active). `Oc1[nH]c2cc(Cl)ccc2c1/C=c1/ccc2c(c1)N=C(c1cc(F)cc(F)c1)N=2` gave a growth of 51.4%. `CSc1nn(-c2ccccc2)c2ncnc(Oc3ccccc3)c12` showed a growth of 104%. For `Cc1cc2c(C)c3cc(C)c(N)cc3nc2cc1N`, the growth was -3.24% (active). `CCOC(=O)C1(CC(C)C)CCOC1=O` (stereo not drawn) gave a growth of 101%. With `COc1ccc(Nc2cc(C)nc(NCCCNc3ccnc4cc(Cl)ccc34)n2)cc1` the growth was -86.2% (active). `CCCCCCCCCCCCCCCC(=O)OC1[C@@H](OC(=O)CCCCCCCCCCCCCCC)[C@@H](C(=O)N[C@@H](CCCCN)C(=O)OC)O[C@H]1n1cnc2c(=O)[nH]c(NC(=O)C(C)C)nc21` (stereo partly drawn) showed a growth of 98.5%. `COc1cc(Nc2ccnc(NCCNc3ccnc4cc(Cl)ccc34)n2)cc(OC)c1` was tested, and the growth was -68.3% (active). With `Cc1cc(Nc2ccc(Cl)cc2)nc(NCCCNc2ccnc3cc(Cl)ccc23)n1` the growth was -82.2% (active). `COc1cc2cc3c(nc2cc1OC)CCN3Cc1ccc(NC(=O)Nc2cc(C(F)(F)F)cc(C(F)(F)F)c2)cc1` gave a growth of 92.1%. With `CC(C)=CCc1cc(O)cc2c1OC(C=C(C)C)C1=C2C(=O)C2=C(NCCS2(=O)=O)C1=O` (stereo not drawn) the growth was -92.9% (active). For `CC(C)=CCc1cc(O)cc2c1OC(C=C(C)C)C1=C2C(=O)C2=C(C1=O)S(=O)(=O)CCN2` (stereo not drawn), the growth was -64.7% (active). `COc1ccc(Nc2ccnc(NCCNc3ccnc4cc(Cl)ccc34)n2)cc1` was tested, and the growth was -1.18% (active). `Cc1cc(Cl)nc(N(CCCNc2ccnc3cc(Cl)ccc23)Cc2cccs2)n1` was tested, and the growth was -30% (active). With `COc1cc(Cl)cc(-c2nn(-c3cccc(NC(=O)Nc4cc(C(F)(F)F)cc(C(F)(F)F)c4)c3)cc2-c2ccncc2)c1` the growth was -19.2% (active). With `CN(C)CCNC(=O)c1cccn2c(=O)c3cc4ccccc4cc3nc12` the growth was -45.2% (active). `CC12O[C@H](C[C@@H](O)[C@H]1O)n1c3ccccc3c3c4c(c5c6ccccc6n2c5c31)C(=O)N(CCCN)C4=O` gave a growth of 33.4%. With `CCCCCCCC(C)NCCO` (stereo not drawn) the growth was 107%. With `Cc1cc(N(CCCNc2ccnc3cc(Cl)ccc23)Cc2ccc3c(c2)OCO3)nc(N2CCOCC2)n1` the growth was -71.4% (active). For `COc1cc(-c2nnc(-c3c(-c4ccc(F)cc4)nc4ccccn34)o2)cc(OC)c1OC`, the growth was 105%. `COc1ccc2c(c1)/C(=C\c1c[nH]c3ccc(OC)cc13)C(=O)N2` showed a growth of 91.8%. Compound `NC(=O)CC1(c2ccccc2)CCCCC1` has a growth of 93.8%. Work on `COc1ccc(-c2nc3sccn3c2-c2nc3c([nH]2)C(=O)c2ccccc2C3=O)cc1` yielded a growth of 151%. Compound `Fc1ccc(-c2nnc(-c3c(-c4ccc(F)cc4)nc4ccccn34)o2)cc1` has a growth of 120%. Compound `CCN1CCCC1CNC(=O)c1ncc(-c2ccc(C(F)(F)F)cc2)c(NC2CCCCCC2)n1` (stereo not drawn) has a growth of 54%. For `Cc1ccc(Nc2cc(C)nc(NCCCNc3ccnc4cc(Cl)ccc34)n2)cc1`, the growth was -80.5% (active). With `Cn1c([N+](=O)[O-])cnc1/C=C1\Oc2ccccc2C1=O` the growth was -71.1% (active). For `CC12O[C@H](C[C@@H](OC(=O)c3ccccc3)[C@H]1O)n1c3ccccc3c3c4c(c5c6ccccc6n2c5c31)C(=O)NC4=O`, the growth was 46.4%. `COc1ccc(-c2nc3ncccn3c2-c2nnc(-c3ccc(F)cc3)o2)cc1` gave a growth of 122%. In the case of `Nc1ccc2c(c1)C1(CCC2)NC(=O)NC1=O` (stereo not drawn), the growth is reported as 101%. In the case of `COc1cc(OC)cc(-c2cncn2-c2ccc(-c3nc4cc(OC)cc(OC)c4s3)cc2)c1`, the growth is reported as 48%. In the case of `Clc1ccc2c(NCCCNc3nccc(Nc4ccc(Br)cc4)n3)ccnc2c1`, the growth is reported as -83.8% (active). Work on `O=C(Nc1cccc(Br)c1)c1cc(=O)[nH]c2ccccc12` yielded a growth of 101%. `COc1cc(Nc2ccnc(NCCCNc3ccnc4cc(Cl)ccc34)n2)cc(OC)c1` was tested, and the growth was -87.7% (active). In the case of `CN1CCC(CNc2cc(C3(C(=O)Nc4cc(C(=O)Nc5ccc(Cl)c(C(F)(F)F)c5)ccc4F)CC3)ncn2)CC1`, the growth is reported as -67.7% (active). Compound `N#Cc1c(C#N)c(SSc2c(C#N)c(C#N)c(N)n2-c2ccccc2)n(-c2ccccc2)c1N` has a growth of 95.1%. `Clc1ccc(Nc2ccnc(NCCNc3ccnc4cc(Cl)ccc34)n2)cc1` was tested, and the growth was -83.6% (active). In the case of `Cc1cc(N(CCCNc2ccnc3cc(Cl)ccc23)Cc2ccc3c(c2)OCO3)nc(N2CCCCC2)n1`, the growth is reported as -81.6% (active). For `CCCCN(CCCC)c1cc(C(=O)CCCCCN)c2ccccc2n1`, the growth was -74.4% (active).
